The panel holds about 83,000 compounds, 20% with a hit somewhere; the sample as a whole holds those more often.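 A percent growth of 40 corresponds to 60% growth inhibition; 0 means no net growth; -100 means all cells died. Active threshold: below 10.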 Calls of active or inactive are those of the source.

In the assay the test system is MDA-MB-435 melanoma. The assay can be described thus: NCI-60 one-dose screen, 48 h (100 = growth as untreated, 0 = no growth, -100 = all killed). Particulars: 10 µM unless noted.
Turning to `COc1ccc(-c2oc3cc(O)c(OC)c(O)c3c(=O)c2OC)cc1O`, the growth was -45.9% (active). The value for `c1ccc(-c2nnc(Nc3nnc(-c4ccccc4)s3)s2)cc1` was 106% (inactive); that for `CCN1CCN(c2cc(-c3cn[nH]c3-c3cc(C)cc(OC)c3)nc(-c3cccnc3)n2)CC1` was 81.2% (inactive); that for `CCCn1cnc2c1c(=O)n(CCCCC(C)=O)c(=O)n2C` was 117% (inactive). The value for `O=C1C2C3C=CC(O3)C2C(=O)N1Nc1ccccc1` (centres undefined) was 96.9% (inactive); that for `O=C(Nc1ccncc1)C(=O)c1cn(S(=O)(=O)c2cccc(F)c2)c2ccccc12` was -1.83% (active). Take `COc1ccc(-c2csc(NC(=O)c3cc(OC)c(OC)c(OC)c3)n2)cc1`: the growth is 96.4% (inactive). For the molecule `CCC1=C(c2ccc(OC)cc2)C(C)(C)Oc2cc(O)c(CN3CCCC3)cc21`, the growth was 70.9% (inactive). For the molecule `CCOc1nc(-c2ccccc2)cc2c(O)c(-c3nnco3)[nH]c(=O)c12`, the growth is 63.8% (inactive). For `C=C1CC[C@@H]2[C@](C)(COC(C)=O)[C@H](OC(C)=O)CC[C@@]2(C)[C@@H]1CC(Nc1ccc(S(=O)(=O)Nc2cc(C)on2)cc1)C1=CCOC1=O` (some centres undefined), the growth is 35% (inactive).

As for `COc1ccc(C2=NN(C(=O)c3cc(OC)c(OC)c(OC)c3)C(c3ccc(C#N)cc3)C2)cc1OC` (centres undefined), the growth is -40.4% (active). The value for `O=C1/C(=N/O)CCc2ccccc21` was 95.6% (inactive); that for `O=C(/C=C/c1cccnc1)NCCCCC1CCCN(C(=O)c2ccccc2)C1` (centres undefined) was 7.35% (active). The value for `COc1ccc(Nc2ccnc(NCCCNc3ccnc4cc(Cl)ccc34)n2)cc1` was -94.7% (active).
